Data on 47 compounds can be found in publication PMC4336329 (PLoS ONE, 2015).

Out of some 310,000 compounds screened, about 14,000 (4.5%) showed an effect of 50% or more. Effects have a minus sign here. The entries come from a sample that favours strong results as a whole.
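Further: peak tail current of the secondary pulse compared with the same well before compound.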

The target of this assay is human ether-à-go-go-related gene (hERG) potassium channel (human, UniProt Q12809). Kind of assay: primary screen, population patch clamp on CHO cells stably expressing hERG; higher = less effect of the substance.
Chain of human ether-à-go-go-related gene (hERG) potassium channel (Q12809 whole entry, looked up): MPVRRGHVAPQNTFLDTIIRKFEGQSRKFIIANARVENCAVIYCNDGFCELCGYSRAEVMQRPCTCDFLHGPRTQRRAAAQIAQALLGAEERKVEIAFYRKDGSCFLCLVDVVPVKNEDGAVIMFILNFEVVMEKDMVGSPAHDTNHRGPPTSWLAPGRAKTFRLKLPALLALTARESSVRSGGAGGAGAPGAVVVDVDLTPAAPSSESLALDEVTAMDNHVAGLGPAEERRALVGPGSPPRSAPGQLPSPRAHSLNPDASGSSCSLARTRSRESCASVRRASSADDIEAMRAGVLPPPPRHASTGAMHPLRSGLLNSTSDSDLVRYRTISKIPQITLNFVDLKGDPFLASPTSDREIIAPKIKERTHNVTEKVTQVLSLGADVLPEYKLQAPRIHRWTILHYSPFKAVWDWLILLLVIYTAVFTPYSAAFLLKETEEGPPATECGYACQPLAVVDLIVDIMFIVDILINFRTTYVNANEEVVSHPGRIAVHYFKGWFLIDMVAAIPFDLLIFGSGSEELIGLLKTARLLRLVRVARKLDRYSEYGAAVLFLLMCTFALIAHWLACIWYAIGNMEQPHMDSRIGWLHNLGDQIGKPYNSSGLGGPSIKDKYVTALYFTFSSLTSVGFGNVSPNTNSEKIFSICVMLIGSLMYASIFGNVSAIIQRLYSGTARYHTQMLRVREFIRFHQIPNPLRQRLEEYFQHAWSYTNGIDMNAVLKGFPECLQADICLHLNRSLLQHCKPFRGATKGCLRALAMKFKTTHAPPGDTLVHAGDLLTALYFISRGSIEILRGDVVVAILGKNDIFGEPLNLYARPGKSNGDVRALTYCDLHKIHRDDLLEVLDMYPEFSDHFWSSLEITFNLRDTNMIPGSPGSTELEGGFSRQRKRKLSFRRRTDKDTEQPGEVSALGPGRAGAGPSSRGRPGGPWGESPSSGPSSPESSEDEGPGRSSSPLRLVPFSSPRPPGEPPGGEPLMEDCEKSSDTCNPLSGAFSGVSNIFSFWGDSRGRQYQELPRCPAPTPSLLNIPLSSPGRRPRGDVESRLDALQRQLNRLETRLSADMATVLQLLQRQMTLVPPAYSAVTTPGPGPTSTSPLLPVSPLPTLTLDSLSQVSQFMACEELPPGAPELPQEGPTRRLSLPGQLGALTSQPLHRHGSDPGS
With `COCCC(=O)N1CCC(C(=O)Nc2ccc(Oc3ccccc3)nc2)CC1`, the “hERG current change (%, negative = inhibition) at 10uM” value was 17.6%. In the case of `CNC(=O)c1cc2c(=O)n3cc(C)ccc3nc2n(C(C)C)c1=N`, the “hERG current change (%, negative = inhibition) at 10uM” value is reported as -77.1%. For the compound `CC(=O)Nc1ccc(C(=O)OCC(=O)Nc2ccc([N+](=O)[O-])cc2C(F)(F)F)cc1`, the “hERG current change (%, negative = inhibition) at 10uM” value was 7.22%. Next, `CC1Cc2ccccc2N1C(=S)NC(=O)c1ccco1` (centres unmarked): 16.2%; `COc1ccc(S(=O)(=O)N2CCCN(CC(=O)Nc3ccc(OC)c(Cl)c3)CC2)cc1`: -33.3%. With `CCS(=O)(=O)N1CCC(C(=O)OCC(=O)c2ccc(Br)cc2)CC1` the figure was 3.45%; with `Cl.c1ccc2c(NCC3CCCO3)nc(N3CCOCC3)nc2c1` (centres unmarked), -49.5%; with `C=CCNc1oc(Cc2cccc3ccccc23)nc1C#N`, -14.7%. With `CCC(c1nnnn1C1CCCCC1)N1CCN(C(=O)c2ccco2)CC1.Cl` (centres unmarked) the figure was -11.4%. For `C/C(=N\NC(=O)CN1CCN(S(=O)(=O)c2ccc(C)cc2)CC1)c1ccncc1`, the “hERG current change (%, negative = inhibition) at 10uM” value is -77.1%. With `O=C1c2ccccc2C(=O)N1n1c(=O)[nH]c2ccccc2c1=O` the figure was 14.9%; with `O=C(O)c1cc(N2C(=O)C3CC=CCC3C2=O)ccc1NCc1cccnc1` (centres unmarked), 15%. With `CCCCOC(=O)Cn1c(=O)n(CC(=O)OCCCC)c2ccccc21` the figure was -33.9%; with `CC1(C)CC(=O)C2=C(C1)Oc1ncn(CCCO)c(=N)c1C2c1ccccc1` (centres unmarked), -29%; with `CCOc1ccccc1NC(=O)C1CCCN(c2c(CC)c(C)nc3ncnn23)C1` (centres unmarked), -65.1%. With `CCNC(=O)N1CCCC(C(=O)c2ccc(C(F)(F)F)cc2)C1` (centres unmarked) the figure was -23.4%; with `NC(N)=NS(=O)(=O)c1ccc(NC(=S)NC(=O)c2ccncc2)cc1`, 2.9%; with `CCN(CC(=O)NCc1ccc(Cl)cc1)C(=O)CCC(=O)c1ccc(C)cc1`, -66.5%.

In the case of `CCc1ccc(N=C2NC(=O)/C(=C/c3ccc(OCC(=O)O)cc3)S2)cc1`, the “hERG current change (%, negative = inhibition) at 10uM” value is given as 14.6%.

For `Cc1ccc(S(=O)(=O)N(C)C)cc1NC(=O)COC(=O)CCC1CCCCC1`, the “hERG current change (%, negative = inhibition) at 10uM” value is 2.99%. Next, `Fc1c(F)c(C(F)(F)F)c(F)c(F)c1N/N=C\c1cccs1`: 15.5%; `COc1ccc(-n2ncc3c2CC(C)(C)CC3NC(=O)c2ocnc2C)cc1` (centres unmarked): -53.5%; `O=C(C1CCN(S(=O)(=O)N2CCOCC2)CC1)N1CCOCC1`: -6.69%. With `CCOC(=O)C1(CCc2ccccc2)CCN(Cc2ccc(NC(C)=O)cc2)CC1` the figure was -76.6%.

For the compound `C=CCNC(=S)N1CCN(CCN=CC2=C(O)CC(c3cccs3)CC2=O)CC1` (centres unmarked), the “hERG current change (%, negative = inhibition) at 10uM” value is on record as -49.1%. Next, `COc1ccc(-c2[nH]ncc2CN2CCN(C(=O)c3ccco3)CC2)cc1F`: -6.81%; `Cc1cc(C)c2c(=O)[nH]n(C3CC(C)N(C)CC3C)c2n1` (centres unmarked): 4.5%. With `Cn1c(C(=O)NCc2ccccn2)cc2c(=O)n3ccccc3nc21` the figure was -1.42%; with `CN1CCN(c2ccc(Cl)cc2NC(=O)CN2C(=O)NC(C)(c3ccccc3)C2=O)CC1` (centres unmarked), -23.7%. Next, `CCc1cc(C(=O)OC)c(NC(=O)CC2SC(N)=NC2=O)s1` (centres unmarked): -6.56%; `O=C(/C(=C/O)N=Nc1ccccc1)c1ccncc1`: -12.1%. Turning to `CCOC(=O)C1(Cc2ccc(Cl)cc2)CCN(C2CCC2)CC1`, the “hERG current change (%, negative = inhibition) at 10uM” value is reported as -44.9%. With `CCCCOC(=O)C(C#N)c1nc2ccccc2nc1N1CCN(Cc2ccc3c(c2)OCO3)CC1` (centres unmarked) the figure was -7.01%. Next, `O=c1cc(-c2ccccc2)oc2ccccc12`: -4.17%. With `O=C(NCc1ccccn1)C1CCN(S(=O)(=O)N2CCCC2)CC1` the figure was -8.11%; with `Cc1ccccc1CN1C2=NCCN2c2ccccc21.Cl`, -53.7%; with `Cc1ccc(CNC(=O)COC(=O)CSc2ccc(Br)cc2C)cc1`, 10.9%. Take `COc1ccc(CCNC(=S)Nc2cc(C)ccc2C)cc1`: the “hERG current change (%, negative = inhibition) at 10uM” value is reported as -15.9%. With `COC(=O)C1=C(COc2ccccc2)NC(=O)NC1c1ccc(Br)cc1` (centres unmarked) the figure was 0.599%; with `CCOC(=O)N1CCC(N2C(=O)c3ccccc3C2Nc2cc(C(=O)OC)cc(C(=O)OC)c2)CC1` (centres unmarked), -17.5%; with `CC(C)CC(COCc1cccc(C(F)(F)F)c1)N1CCN(C(=O)c2cccc(C(F)(F)F)c2)CCC1=O` (centres unmarked), -12%. Next, `CCOC(=O)N1CCN(C(=O)C2CCN(S(=O)(=O)c3ccc(Br)s3)CC2)CC1`: -35.2%; `COCCCNC(=O)c1ccc(CS(=O)(=O)c2ccc(Br)cc2)o1`: -14.3%; `O=C(C1=C[C@@H](c2csc3ccccc23)C[C@@H](OCc2ccc(CO)cc2)O1)N1CCOCC1`: -27.5%.

`O=C(CN1CCN(C/C=C/c2ccccc2)CC1)NCc1ccccc1`: the “hERG current change (%, negative = inhibition) at 10uM” value was -73.3%.

On to `COc1ccc(CCNC(=O)COC(=O)/C=C/c2ccc(OCC#N)c(OC)c2)cc1OC`, for which the “hERG current change (%, negative = inhibition) at 10uM” value is recorded as -17.1%. For the compound `COc1cc(CNCCSc2nnnn2C)cc(Br)c1OCc1ccc(F)cc1.Cl`, the “hERG current change (%, negative = inhibition) at 10uM” value is on record as -43.9%.
